Out of some 53,000 sequences screened, about 3,700 (7%) were called active.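 Rule for the calls: active = gene knockdowns whose robust z-score for IL-1 alpha signal is at least 2 or at most -2, so actives lie on both sides; inactive = the rest.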 Many of the other results were omitted from the sample, so actives are more common in it than they were.

The assay can be described thus: Components of the Cytosolic LPS Sensing Pathway: Gene Identification via Genome-wide siRNA Screen.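 Note: robust z of the log signal after scaling to non-targeting control siRNA wells of the plate.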 The note with it: RAW264.7 macrophages, IL-1a HTRF, actives lie on both sides, screened at 100 nM (by protocol), cells primed 5 h with Pam3CSK4 first. The method in brief:
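IL-1a HTRF of supernatants after 24 hour LipidA transfection of Pam3CSK4-primed (5 hours) RAW264.7 cells, 48h post-siRNA transfection (100 nM). Scores: percent of plate negative-control median, then log-based robust z-score.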
Background: TR-FRET usually uses a lanthanide donor and a delayed reading to cut background.
With GGAGUAUGUCCAUUGUCACTT against Vmn1r230, the z-score was -2.54 (active). On to GGUUGGUGAACUUGGAGGUTT against Hspa1a, for which the z-score was 1.41 (inactive). To GGACUAUGCUGUCCAGAUCTT against Ntn1 belongs -0.432 (inactive). Regarding CCAUUUUUGCUCAAUUUGCTT against Eif1ax, the z-score was -0.943 (inactive). To GGCCAGGAAAAAAUCUGCATT against Neu1 belongs -0.293 (inactive); to GGCAUUUUUCGGAUUGACATT against Mmp27, -0.807 (inactive); to GGUGGAAUUAUGCAUGCUATT against Olfr1094, 1.45 (inactive).

As for GCUAGCCAGUGCAUUCACATT against Srp68, the z-score is -2.96 (active). To GGUAUUUUGAUGUUGGACUTT against Hhat belongs 0.989 (inactive); to GGAGUUACGUAGAACUACCTT against Adam25, 0.543 (inactive); to “GGACUUGCCUUGAUCGCUATT against Mars2”, 0.853 (inactive). As to “GCGAUUUCACACCAUCACATT against Rab10”, the z-score is -1.03 (inactive). The figure for GGAAAGAACAACAAAGGAGTT against Snx9 is 0.84 (inactive); for CGAAAUCUUUUCUAACCACTT against Drd4 it is 6.59 (active); for GUGACACCUUUAUGGAGAGTT against Olfr1271 it is 0.267 (inactive). For GGUGGUUAAAUGGUUUUAATT against Prkg2, the z-score is 1.98 (inactive). The figure for GGCUGAGAAGCAGACUUCCTT against Dclk3 is 1.23 (inactive); for GGAGCAAUUAAAGGUGUCATT against Fpr-rs3 it is -0.159 (inactive).

Take GGUAAAUGGUUUAACUACGTT against Tmem117: the z-score is -0.68 (inactive). The figure for GCAGAGACUACUUAGCAAGTT against Adprm is 2.29 (active). Regarding CCAGUGCGUCACUCAGUAATT against Ssmem1, the z-score is -1.11 (inactive).

In the case of GGUUAAAUCCCUGAUGUAUTT against Ptdss1, the z-score is -0.613 (inactive).

For GGAUGCAUUUUUUCUGGAATT against Nop53, the z-score is 0.85 (inactive). For the sequence GGUCCAAUUACUGAAGGUUTT against Spaca7, the z-score was 2.09 (active). To GGUGAAAAGUCCUGCCAAGTT against Nefh belongs 0.408 (inactive); to GCCUGACAUUGGGACAAAGTT against Trim34a, 0.179 (inactive). On to GCUAUAGCGCGGAAAUGGATT against Dclk3, for which the z-score was -0.531 (inactive).

For “GGAAAAAAGGUCUGUAAAUTT against Ubl4b”, the z-score was 0.223 (inactive). To GCACAUGUCUGUGAUUCAATT against St8sia1 belongs -0.166 (inactive). To GCAUACCAAUCACAGUCGATT against Dync2li1 belongs -2.55 (active); to GCAAGACGGUGAUUGUAACTT against Pck2, -0.243 (inactive). In the case of GGAGUAGUAGCUAUUAUAUTT against Kctd9, the z-score is 1.89 (inactive).

GGUGAGAUAGGUCUAGUUGTT against Col10a1: the z-score was -0.273 (inactive). On to GGAGCAACAGAGAUUUCUUTT against Sergef, for which the z-score is 2.07 (active).

As for GGCCUUUAAUUUCUUACACTT against Akt1s1, the z-score is -0.6 (inactive). The figure for GGUUACAAAAGAACCAGAUTT against Pik3c2g is 1.66 (inactive); for UCCAGAGGAUCCGCUGUGATT against Krt74 it is -0.632 (inactive). To GGAAGAAGACUCAGAAAGUTT against Prkag2 belongs 1.43 (inactive); to GGAAGAAACUGGAAAGAUUTT against Ankrd23, -1.01 (inactive); to GCUAAUAGUCAUUAAACUGTT against Zfp2, 1.76 (inactive).

For GGCCUUUUCUCAUCUCUGGTT against Igfals, the z-score is -1.57 (inactive).

Regarding GGCAGGUUUAACUUUAAUGTT against Cacna1e, the z-score is 3.59 (active). On to GCUCAUUGCACUUGCCAAGTT against Tcea2, for which the z-score was -0.0377 (inactive).

On to CCAGAGCUUAUUGAGAUGCTT against Myh4, for which the z-score is -0.475 (inactive). To GGUUUUGGACCAGAUGAGCTT against Abi3 belongs 0.0276 (inactive).

With “GCCAGUGAGUUUAUCAGCCTT against B4galnt3”, the z-score is 0.706 (inactive). On to GCUAUCUCGGUGUCAACUUTT against Aqp7, for which the z-score was -1.26 (inactive). Regarding GCCUGCUAUUUAAUUCAUATT against Fam168a, the z-score is -0.671 (inactive). To CCACACCAUAACAACAUUCTT against Olfr800 belongs -2.05 (active). To GGGCUAAAUUCAUGGGUUCTT against Timp1 belongs 0.681 (inactive). To GGAGAGACGUAAGAGGCGATT against Zrsr2 belongs 0.0858 (inactive). In the case of GGAGAACUGUAAAUAAACUTT against Duoxa2, the z-score was -2.1 (active). The figure for GCUACAACAAGACAAAGUCTT against Tada1 is 1.84 (inactive); for GGAACGCAAGAACAGAAUGTT against Rps24 it is 0.585 (inactive); for CCCACUUGUCUACAGCCUATT against Olfr1505 it is -2.65 (active).

For GGCCAAGAAACAUGCCCUATT against Pbx2, the z-score is 0.168 (inactive).

Turning to GGAUGGAAUGCAGAAACGATT against Pcp2, the z-score was -0.061 (inactive). For the sequence GCUGAGAGUAUCCUUAUUCTT against Fhdc1, the z-score was 0.374 (inactive). To GCCGGCAGUAAAGAUUCAUTT against Cog2 belongs 0.938 (inactive); to CCACUAUGUUCUGUGGCAATT against Olfr736, -2.33 (active); to GUUUCCUUGUGCUAAUGUUTT against Olfr1199, 1.15 (inactive). To GGCAUGCUGGAAUCAAACATT against Dppa2 belongs 0.699 (inactive); to GGAGCAGAUAAUGUACAUATT against Cep112, 2.32 (active). The figure for GCAUGUUUACGUUCCUGACTT against Slc2a12 is -0.0386 (inactive). In the case of GCCAUUCUAAGCUGCCAAATT against Mcat, the z-score was -0.000938 (inactive). Regarding GGCUUAGUAUGUUGUAUUCTT against Fam241b, the z-score was 0.189 (inactive).

For the sequence GUUCUUAUAUAGGAUUGUGTT against Xkr9, the z-score was -0.782 (inactive). For the sequence CGUGUAUCGUUGUCUGAAUTT against Donson, the z-score was 2.75 (active). Turning to CCUGUUUAAACUCUGCGGATT against Vit, the z-score was 0.678 (inactive). On to GGUAUCAGUAGCUGAUGUGTT against Pde8a, for which the z-score is 1.36 (inactive).

Regarding GCUACGGACCAUGUUCAAGTT against Nxpe4, the z-score is 2.93 (active). To “GGCAGAAACAGUCCUUGUUTT against Gfra4” belongs -1.54 (inactive); to GGCUCUGGCUAAGUACUUGTT against Cenpb, -0.943 (inactive). Take GGAGGCAUUCGCAUAGACGTT against Tra2a: the z-score is 1.68 (inactive). In the case of UGUGGUGAACCCAAUGCACTT against Klk1b22, the z-score was -3.28 (active). The figure for GGACAAGUCAAUUUGUUGGTT against Zfp36l1 is 0.277 (inactive); for GCCAAGACCAUUCAGCCUUTT against Zfp579 it is -0.394 (inactive). As for GGGAGACUGUGAAGCUUUATT against Elk4, the z-score was 3.22 (active). CGAGAGUAGCUUGUUGCUGTT against Rhobtb3: the z-score was 0.359 (inactive). To CCUGCACAACUGGAAACCUTT against Nectin2 belongs -2.16 (active); to GGAAGAGGAGAGGAAGAAGTT against Dync1i1, 1.91 (inactive). To GGAAGCAACUUGGAAUUUGTT against Ctnna3 belongs 0.886 (inactive); to GGAAGUCAAGAAAGUGGCCTT against H1f0, -0.294 (inactive). The figure for GGAUUCUUCGCUCCAAUGATT against Pacs1 is 0.73 (inactive); for GGUGUCUCUGAAUGAUGGCTT against 1810009J06Rik it is 0.499 (inactive). As to GGCUUAAAGGUCCUGUGCUTT against Ighmbp2, the z-score is -2.89 (active). As to GGAGUCUUGGCCCUUUAAUTT against Zcchc12, the z-score was -1.09 (inactive). Take GGGAUCAAUGGCUACCUGUTT against Slc7a10: the z-score was -0.0112 (inactive).

Turning to GGAGACCUGUGACUCCUUATT against 4932415M13Rik, the z-score was 1.9 (inactive).

On to GGCUCACAAGGAAGAGAUCTT against Cstad, for which the z-score is -0.29 (inactive).

Consider GGCAAAGAAGGAGAAAGUATT against Cd209c, for which the z-score is -2.06 (active). The figure for GCAUGUUUAGAACUAGCUCTT against Zfp87 is 0.76 (inactive); for GGAACAGGCAACAUGAUUGTT against Nlgn3 it is 0.376 (inactive); for GGCGGCCUUAGUAGAUAUCTT against Acsl4 it is 0.677 (inactive).

As to CCAACACUACCAGAGAACGTT against Pfkfb1, the z-score was -0.808 (inactive). The figure for GCUUGUAUGAGAUUACCUATT against Ttc1 is 1.19 (inactive); for GGACGACUGGAAGUUUUCUTT against 5830411N06Rik it is 3.95 (active); for AAGAAUACUCAGAUCAGUUTT against Magee2 it is 0.111 (inactive).

In the case of GCAGCAGGAAGGAUCAUUCTT against Ly6h, the z-score was -0.0488 (inactive).

For the sequence GGUUAUCAUCUUGUGAAAATT against Srpk1, the z-score was -0.628 (inactive). The figure for GGGUUGAUUUGGUGUUUUATT against Usp46 is 0.673 (inactive); for GGACAACGGAUUUUAGGAGTT against Barhl2 it is 0.44 (inactive). Turning to CCUCUAUGUGAGAUUUGAGTT against Mamdc2, the z-score is -0.917 (inactive). For GGGAAAAGAGAGUGGUGUATT against Rab27a, the z-score is -0.26 (inactive). The figure for GCACGGCGAAAAAAUCUUCTT against Katnal2 is -0.167 (inactive). To GGCGGCACAAAUUGUUUUUTT against Gimap9 belongs -2.03 (active); to GGCAUACCGUAAAAGUGGCTT against Olfr73, -1.95 (inactive); to GGACGUAUAUCCUUUUAUGTT against Spaar, -0.151 (inactive).

Values taken from PubChem BioAssay AID1508600 (Functional Genomics Laboratory (NCATS/FGL), 2020).
